The results in this text go back to PubChem BioAssay (NCI).

Test [1] in a line: NCI Yeast Anticancer Drug Screen. Data for the rad50 strain (AID 155).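 Note: 0% = growth of vehicle-only cultures of the same strain.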 The following applies: S. cerevisiae rad50 strain growth inhibition, active compounds read high. The method in brief: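 Genetically altered yeast (DNA repair pathway); compound treatment; growth inhibition vs vehicle ctrl.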
The nature of test [2]: NCI Yeast Anticancer Drug Screen. Data for the mec2-1 strain (AID 157). The following applies: S. cerevisiae mec2-1 strain, active compounds read high. The method in brief:
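Vehicle-treated cultures served as reference for growth inhibition of compound-exposed mec2-1 yeast.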

A short description of test [3]: NCI Yeast Anticancer Drug Screen. Data for the sgs1 mgt1 strain (AID 161).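 Note: 0% = growth of cultures given vehicle only.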 The following applies: S. cerevisiae sgs1 mgt1 strain, active compounds read high. The method in brief: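 Test agents were incubated with a DNA-repair-mutant yeast strain. Growth was then read and compared against vehicle-treated controls.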
Test [4] in a line: NCI Yeast Anticancer Drug Screen. Data for the cln2 rad14 strain (AID 165).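 Note: 0% = growth equal to vehicle treated cultures.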 To be noted: S. cerevisiae cln2 rad14 strain, active compounds read high. The method in brief:
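Each compound was tested on cln2 rad14 yeast. Inhibition of growth was calculated against vehicle-exposed controls.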

Test [5] is described as follows: NCI Yeast Anticancer Drug Screen. Data for the bub3 strain (AID 167). The following applies: S. cerevisiae bub3 mutant strain, active compounds read high. An outline of the steps:
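Yeast carrying a defined mutation is treated with each compound, and growth is compared with that of vehicle-exposed cells to give inhibition.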

Test [6] can be described thus: NCI Yeast Anticancer Drug Screen. Data for the mlh1 rad18 strain (AID 175). To be noted: S. cerevisiae mlh1 rad18 strain growth inhibition, active compounds read high. An outline of the steps: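 Vehicle-treated cultures served as the reference for growth inhibition in a yeast strain carrying DNA damage repair alterations exposed to each compound.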
[7] abbreviates: at 5.0 µM (retest, dose inferred, filed as 0.5).
Setting [8] is: at 50.0 µM (retest, dose inferred, filed as 5.0).

About 79,000 compounds went through this panel and 15% of them were active in at least one assay; those are over-represented in the sample as a whole. A number with no mark means an inactive call. Activity calls are given as the source filed them. Cut-off read from the data, not from the text of the source: active = growth inhibition above about 70%; inactive = the rest.

As for `COc1ccc2c(c1)CCCN2CCCCCCCCCCN1CCCCC1`, the growth inhibition in test [1] (setting [7]) was 13%; in test [1] (setting [8]), 38%; in test [1] (at 50.0 µM), 71.3% (active); in test [2] (setting [7]) it was 7%; in test [2] (setting [8]), 34%; in test [2] (at 50.0 µM), 56.9%. Further, the growth inhibition in test [3] (setting [7]) is 36%; in test [3] (setting [8]), 73% (active); in test [3] (at 50.0 µM), 80.8% (active); in test [4] (setting [7]), 28%; in test [4] (setting [8]), 28%; in test [4] (at 50.0 µM) it was 71.2% (active). In addition, the growth inhibition in test [5] (setting [7]) is 35%; in test [5] (setting [8]) it was 60%; in test [5] (at 50.0 µM) it was 59.8%; in test [6] (setting [7]), 25%; in test [6] (setting [8]) it was 25%; in test [6] (at 50.0 µM), 61.4%.
In the case of `CC1(C)CC(=O)C(CC2C(=O)c3ccccc3C2=O)C(=O)C1C(=O)C(=O)Nc1cccc2ccc(O)cc12` (configuration not stated), the growth inhibition was 28% in test [1] (setting [7]); 48% in test [1] (setting [8]); 7.85% in test [1] (at 50.0 µM); 25% in test [2] (setting [7]); 23% in test [2] (setting [8]); -13.3% in test [2] (at 50.0 µM). Besides, the growth inhibition in test [3] (setting [7]) is 10%; in test [3] (setting [8]), 39%; in test [3] (at 50.0 µM), -8.6%; in test [4] (setting [7]) it was 22%; in test [4] (setting [8]), 39%; in test [4] (at 50.0 µM), -7.7%. Also, the growth inhibition is 30% in test [5] (setting [7]); 36% in test [5] (setting [8]); -31.9% in test [5] (at 50.0 µM); 32% in test [6] (setting [7]); 52% in test [6] (setting [8]); -30.2% in test [6] (at 50.0 µM).
For the compound `O=C(/C=C/c1ccc(Cl)c(Cl)c1)CCN1CCN(CCC(=O)/C=C/c2ccc(Cl)c(Cl)c2)CC1`, the growth inhibition was 36% in test [1] (setting [7]); 98% (active) in test [1] (setting [8]); 82.7% (active) in test [1] (at 50.0 µM); 38% in test [2] (setting [7]); 99% (active) in test [2] (setting [8]); 85.5% (active) in test [2] (at 50.0 µM). In addition, the growth inhibition in test [3] (setting [7]) was 11%; in test [3] (setting [8]), 99% (active); in test [3] (at 50.0 µM), 88.1% (active); in test [4] (setting [7]), 16%; in test [4] (setting [8]), 99% (active); in test [4] (at 50.0 µM), 86.3% (active). The growth inhibition is 14% in test [5] (setting [7]); 98% (active) in test [5] (setting [8]); 82% (active) in test [5] (at 50.0 µM); 44% in test [6] (setting [7]); 98% (active) in test [6] (setting [8]); 86.5% (active) in test [6] (at 50.0 µM).
As for `CC(=O)Sc1ccccc1C(=O)NCc1ccc(Cl)cc1`, the growth inhibition is 2% in test [1] (setting [7]); 97% (active) in test [1] (setting [8]); 97.8% (active) in test [1] (at 50.0 µM); -8% in test [2] (setting [7]); 98% (active) in test [2] (setting [8]); 99% (active) in test [2] (at 50.0 µM). Further, the growth inhibition in test [3] (setting [7]) is 2%; in test [3] (setting [8]), 97% (active); in test [3] (at 50.0 µM), 97.8% (active); in test [4] (setting [7]), -12%; in test [4] (setting [8]), 94% (active); in test [4] (at 50.0 µM) it was 98.5% (active). In addition, the growth inhibition in test [5] (setting [7]) was 0%; in test [5] (setting [8]), 96% (active); in test [5] (at 50.0 µM), 98.5% (active); in test [6] (setting [7]) it was 13%; in test [6] (setting [8]) it was 96% (active); in test [6] (at 50.0 µM), 98.7% (active).
Consider `CC1=C(C(=O)NCc2ccccc2)C(c2ccccc2O)C(C(=O)NCc2ccccc2)=C(C)N1`, for which the growth inhibition in test [1] (setting [7]) is 27%; in test [1] (setting [8]), 27%; in test [1] (at 50.0 µM) it was 87.3% (active); in test [2] (setting [7]), 17%; in test [2] (setting [8]) it was 17%; in test [2] (at 50.0 µM), 85% (active). In addition, the growth inhibition in test [3] (setting [7]) was 17%; in test [3] (setting [8]), 17%; in test [3] (at 50.0 µM), 79.7% (active); in test [4] (setting [7]), 13%; in test [4] (setting [8]), 13%; in test [4] (at 50.0 µM) it was 71.4% (active). For the same compound, the growth inhibition is 7% in test [5] (setting [7]); 7% in test [5] (setting [8]); 86.4% (active) in test [5] (at 50.0 µM); 15% in test [6] (setting [7]); 15% in test [6] (setting [8]); 78.2% (active) in test [6] (at 50.0 µM).
Consider `CCCOc1cc(C(=O)OCCN(CC)CC)cc(OCCC)c1OCCC`, for which the growth inhibition in test [1] (setting [7]) is 6%; in test [1] (setting [8]) it was 29%; in test [1] (at 50.0 µM), 36.9%; in test [2] (setting [7]), 6%; in test [2] (setting [8]), 19%; in test [2] (at 50.0 µM) it was 15.8%. Besides, the growth inhibition was 4% in test [3] (setting [7]); 43% in test [3] (setting [8]); 44.8% in test [3] (at 50.0 µM); 8% in test [4] (setting [7]); 13% in test [4] (setting [8]); 15.1% in test [4] (at 50.0 µM). In addition, the growth inhibition in test [5] (setting [7]) was -21%; in test [5] (setting [8]), 12%; in test [5] (at 50.0 µM), 23%; in test [6] (setting [7]), 0%; in test [6] (setting [8]), 41%; in test [6] (at 50.0 µM) it was 61.8%.
Take `O=C(O)C(S(=O)(=O)O)S(=O)(=O)O`: the growth inhibition in test [1] (setting [7]) is 99% (active); in test [1] (setting [8]), 99% (active); in test [1] (at 50.0 µM), 99.2% (active); in test [2] (setting [7]), 54%; in test [2] (setting [8]), 99% (active); in test [2] (at 50.0 µM) it was 99.4% (active). The growth inhibition in test [3] (setting [7]) was 100% (active); in test [3] (setting [8]), 99% (active); in test [3] (at 50.0 µM), 99.1% (active); in test [4] (setting [7]), 100% (active); in test [4] (setting [8]) it was 99% (active); in test [4] (at 50.0 µM), 99.3% (active). The growth inhibition was 99% (active) in test [5] (setting [7]); 99% (active) in test [5] (setting [8]); 98.4% (active) in test [5] (at 50.0 µM); 99% (active) in test [6] (setting [7]); 99% (active) in test [6] (setting [8]); 99.3% (active) in test [6] (at 50.0 µM).
For the compound `CC[C@@]1(OP(=O)(O)O)C(=O)OCc2c1cc1n(c2=O)Cc2cc3ccccc3nc2-1`, the growth inhibition in test [1] (setting [7]) was 89% (active); in test [1] (setting [8]), 92% (active); in test [1] (at 50.0 µM), 79.2% (active); in test [2] (setting [7]), 33%; in test [2] (setting [8]), 95% (active); in test [2] (at 50.0 µM) it was 87.1% (active). Besides, the growth inhibition in test [3] (setting [7]) was 6%; in test [3] (setting [8]), -37%; in test [3] (at 50.0 µM), 80.7% (active); in test [4] (setting [7]), -11%; in test [4] (setting [8]), -58%; in test [4] (at 50.0 µM), 67%. Moreover, the growth inhibition in test [5] (setting [7]) was 14%; in test [5] (setting [8]), -15%; in test [5] (at 50.0 µM) it was 77.2% (active); in test [6] (setting [7]), 49%; in test [6] (setting [8]), 86% (active); in test [6] (at 50.0 µM) it was 74.2% (active).
For the compound `Oc1cc2ccccc2cc1O`, the growth inhibition in test [1] (setting [7]) is 6%; in test [1] (setting [8]), 90% (active); in test [1] (at 50.0 µM) it was 95.5% (active); in test [2] (setting [7]), 5%; in test [2] (setting [8]) it was 77% (active); in test [2] (at 50.0 µM), 86% (active). The growth inhibition in test [3] (setting [7]) is 2%; in test [3] (setting [8]), 88% (active); in test [3] (at 50.0 µM) it was 93.8% (active); in test [4] (setting [7]), 3%; in test [4] (setting [8]) it was 90% (active); in test [4] (at 50.0 µM), 92.4% (active). In addition, the growth inhibition is 5% in test [5] (setting [7]); 92% (active) in test [5] (setting [8]); 96.1% (active) in test [5] (at 50.0 µM); 5% in test [6] (setting [7]); 93% (active) in test [6] (setting [8]); 96% (active) in test [6] (at 50.0 µM).
